Active and inactive are the calls of the source. Unless noted, no rule for the calls is given here.

Assay [1] has as its system Wnt5a (protein binding on small-molecule microarray). Kind of assay: Wnt5a binders on small-molecule microarray, primary screen, biophysical, 635/667 nm fluorescence (AID 1142).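 Also: fluorescence read at 667 nm with signal to noise per printed feature.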 The note with it: 635 nm fluorescence, higher = more signal.
A short description of assay [2]: cell viability in Huh7 cells, primary screen, cytotoxicity control for HCV replication inhibitor project, CellTiter-Glo luminescence, basal, 48 h (AID 1143).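 Also: Huh7 hepatoma cells carrying a hepatitis C replication reporter with no stimulus; test concentration not given here.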 The conditions noted are these: Huh7 HCV replicon, higher = more signal, called active from +8 up or from −8 down. A general note: Cellular ATP, detected with luciferase, serves as a proxy for viable cell number.

Assay [3] can be described thus: P. aeruginosa biofilm formation inhibitors, primary screen, PAO1 strain, BacTiter-Glo luminescence, LB-PBS (AID 1144). The conditions noted are these: 12 h, higher = more signal.
Assay [4] is described as follows: CREB reporter modulators without forskolin, primary screen, cell-based, PC12, CRE-LacZ reporter, unstimulated (AID 1145). The conditions noted are these: no forskolin, luminescence, 4.5 h, higher = more signal, called active from +8 up or from −8 down.
Assay [5] can be described thus: CREB reporter modulators under forskolin, primary screen, cell-based, PC12, CRE-LacZ reporter, forskolin-stimulated (AID 1146).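 Also: PC12 cells with 6xCRE LacZ reporter stimulated by forskolin 10 µM; beta-galactosidase reporter signal reflecting CREB driven transcription.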 The note with it: luminescence, 4.5 h, higher = more signal, called active from +8 up or from −8 down.
The target of assay [6] is Streptavidin (Streptomyces avidinii) (UniProt P22629). Put plainly: streptavidin binders on small-molecule microarray, primary screen, artefact control for SMM compound annotation, biophysical, 635/667 nm fluorescence (AID 1147).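 Also: signal reflects streptavidin binding to arrayed compounds as a control protein.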 The note with it: streptavidin binding, higher = more signal.
Chain of Streptavidin (Streptomyces avidinii) (P22629 whole entry, looked up): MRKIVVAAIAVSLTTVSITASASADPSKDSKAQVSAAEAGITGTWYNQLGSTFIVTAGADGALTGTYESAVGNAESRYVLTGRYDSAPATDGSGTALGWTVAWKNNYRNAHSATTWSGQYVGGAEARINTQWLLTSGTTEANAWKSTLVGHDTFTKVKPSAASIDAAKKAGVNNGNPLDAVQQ
A short description of assay [7]: small-molecule binders of probe aInhba, primary screen, biochemical, small-molecule microarray, 635/667 nm fluorescence (AID 1148).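 Also: score merges 667nm spot fluorescence with signal-to-noise for antibody binding to printed compounds.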 The note with it: higher = more signal.
For assay [8], the target named is Torsin-1A (Homo sapiens) (UniProt O14656). Put plainly: torsin A binders from cell lysate, primary screen, small-molecule microarray, wild-type, 635/667 nm (AID 1149). The note with it: COS7 hTOR1A-WT lysate, 635 nm fluorescence, higher = more signal.
Chain of Torsin-1A (Homo sapiens) (O14656 whole entry, looked up): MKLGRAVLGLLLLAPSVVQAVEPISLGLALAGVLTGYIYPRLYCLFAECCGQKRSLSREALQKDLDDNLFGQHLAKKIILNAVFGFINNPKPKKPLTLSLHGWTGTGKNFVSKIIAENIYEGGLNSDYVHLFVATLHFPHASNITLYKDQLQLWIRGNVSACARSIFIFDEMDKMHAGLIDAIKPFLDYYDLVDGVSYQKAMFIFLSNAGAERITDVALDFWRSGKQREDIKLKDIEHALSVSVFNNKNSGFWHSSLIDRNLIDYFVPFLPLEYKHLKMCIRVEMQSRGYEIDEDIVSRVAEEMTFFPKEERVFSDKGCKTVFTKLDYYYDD
Assay [9] shares this target. Kind of assay: small-molecule binders of mutant TOR1A in lysate, primary screen, cell lysate, small-molecule microarray, COS7 lysate, 635/667 nm fluorescence (AID 1150).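 Also: score pools 667 nm emission and signal to noise measuring lysate protein binding.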 The conditions noted are these: COS7 hTOR1A mutant lysate, 635 nm fluorescence, higher = more signal.
Assay [10] concerns Sonic hedgehog protein (Shh). Kind of assay: small-molecule binders of Shh protein, primary screen, biochemical, small-molecule microarray, 635/667 nm fluorescence (AID 1151).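 Also: Shh protein binding to compounds spotted on small-molecule microarray slides; score combines spot fluorescence intensity with signal-to-noise across triplicate slides.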 The conditions noted are these: small-molecule microarray binding, 635 nm fluorescence; higher = more signal.
Assay [11] is described as follows: E. coli DRC41 culture turbidity changes, primary screen, E. coli filamentation inducer project, strain DRC41, OD650, 48 h (AID 1152).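 Also: E. coli MC1000 strain DRC41 lacking acrAB efflux pump and sulA.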 The note with it: E. coli DRC41 (acrAB sulA), higher = more signal, called active from +8 up or from −8 down.
Assay [12] in a line: small-molecule binders of probe aLefty1, primary screen, biochemical, small-molecule microarray, 635/667 nm fluorescence (AID 1153).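 Also: score merges spot fluorescence with signal-to-noise ratio from the scanned slide images.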 The conditions noted are these: higher = more signal.
Assay [13] in a line: PSAC antagonists in infected red cells, primary screen, cell-based, P. falciparum Indochina, OD700, 1 h (AID 1154). The conditions noted are these: P. falciparum Indochina infected RBC osmotic lysis, higher = more signal, called active from +8 up or from −8 down.
Assay [14] is described as follows: PSAC antagonists in infected red cells, primary screen, cell-based, P. falciparum Indochina, OD700, 2 h (AID 1155).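 Also: lysis reports solute entry through the parasite surface anion channel PSAC; channel blockers reduce lysis of infected cells.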 The note with it: P. falciparum Indochina infected erythrocytes, osmotic lysis OD700; higher = more signal, called active from +8 up or from −8 down.
Assay [15] in a line: osmotic lysis modulators in infected erythrocytes, primary screen, PSAC antagonist project, cell-based, P. falciparum Indochina, OD700, 3 h (AID 1156). The conditions noted are these: higher = more signal, called active from +8 up or from −8 down.
Assay [16] is described as follows: PSAC antagonists in infected red cells, primary screen, cell-based, P. falciparum Indochina, OD700, 18 h (AID 1157). The note with it: P. falciparum Indochina infected erythrocytes, osmotic lysis OD700, 18 h; higher = more signal, called active from +8 up or from −8 down.
Assay [17] is described as follows: modulators of S6 phosphorylation in cells, primary screen, cell-based, A549, cytoblot, luminescence, serum-stimulated (AID 1158).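 Also: serum-stimulated A549 lung adenocarcinoma cells; signal is phosphorylated S6 detected by cytoblot immunostaining with HRP secondary.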 The conditions noted are these: A549 phospho-S6 cytoblot, 5 h, higher = more signal.
Assay [18] addresses NADPH oxidase 2 (Homo sapiens) (UniProt P04839). Put plainly: NOX2-dependent H2O2 signal modulators, primary screen, NOX inhibitor project, cell-based, HEK293-NOX2, PMA-stimulated, Amplex Red fluorescence (AID 1159). Also: test concentration not given here. The note with it: 45 min, higher = more signal, called active from +8 up or from −8 down.
Assay [19] deals with NADPH oxidase 4 (Homo sapiens) (UniProt Q9NPH5). Kind of assay: NOX4-dependent H2O2 signal modulators, primary screen, NOX inhibitor project, cell-based, HEK293-NOX4, tetracycline-induced, Amplex Red fluorescence (AID 1160). The note with it: 45 min, higher = more signal, called active from +8 up or from −8 down.
Chain of NADPH oxidase 4 (Homo sapiens) (Q9NPH5 whole entry, looked up): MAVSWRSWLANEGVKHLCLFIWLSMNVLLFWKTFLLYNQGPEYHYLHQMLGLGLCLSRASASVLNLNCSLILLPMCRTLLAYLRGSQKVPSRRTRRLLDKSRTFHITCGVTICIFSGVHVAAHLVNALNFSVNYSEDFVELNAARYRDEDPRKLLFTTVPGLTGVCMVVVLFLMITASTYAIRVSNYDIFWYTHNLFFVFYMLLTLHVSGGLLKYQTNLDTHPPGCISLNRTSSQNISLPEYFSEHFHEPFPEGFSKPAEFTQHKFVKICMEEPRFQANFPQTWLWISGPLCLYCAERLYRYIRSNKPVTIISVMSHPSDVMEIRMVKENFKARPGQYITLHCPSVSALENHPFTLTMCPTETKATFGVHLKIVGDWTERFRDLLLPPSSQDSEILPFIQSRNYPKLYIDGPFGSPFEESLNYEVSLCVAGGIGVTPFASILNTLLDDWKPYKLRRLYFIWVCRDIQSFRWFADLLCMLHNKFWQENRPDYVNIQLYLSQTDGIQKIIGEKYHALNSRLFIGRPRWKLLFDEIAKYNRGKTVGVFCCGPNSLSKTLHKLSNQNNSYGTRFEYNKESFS
The target of assay [20] is NADPH oxidase 5 (Homo sapiens) (UniProt Q96PH1). Kind of assay: NOX5-dependent H2O2 signal modulators, primary screen, NOX inhibitor project, cell-based, HEK293-NOX5, Amplex Red fluorescence (AID 1161). The conditions noted are these: HEK293-NOX5, ionomycin, 45 min, higher = more signal.
Chain of NADPH oxidase 5 (Homo sapiens) (Q96PH1 whole entry, looked up): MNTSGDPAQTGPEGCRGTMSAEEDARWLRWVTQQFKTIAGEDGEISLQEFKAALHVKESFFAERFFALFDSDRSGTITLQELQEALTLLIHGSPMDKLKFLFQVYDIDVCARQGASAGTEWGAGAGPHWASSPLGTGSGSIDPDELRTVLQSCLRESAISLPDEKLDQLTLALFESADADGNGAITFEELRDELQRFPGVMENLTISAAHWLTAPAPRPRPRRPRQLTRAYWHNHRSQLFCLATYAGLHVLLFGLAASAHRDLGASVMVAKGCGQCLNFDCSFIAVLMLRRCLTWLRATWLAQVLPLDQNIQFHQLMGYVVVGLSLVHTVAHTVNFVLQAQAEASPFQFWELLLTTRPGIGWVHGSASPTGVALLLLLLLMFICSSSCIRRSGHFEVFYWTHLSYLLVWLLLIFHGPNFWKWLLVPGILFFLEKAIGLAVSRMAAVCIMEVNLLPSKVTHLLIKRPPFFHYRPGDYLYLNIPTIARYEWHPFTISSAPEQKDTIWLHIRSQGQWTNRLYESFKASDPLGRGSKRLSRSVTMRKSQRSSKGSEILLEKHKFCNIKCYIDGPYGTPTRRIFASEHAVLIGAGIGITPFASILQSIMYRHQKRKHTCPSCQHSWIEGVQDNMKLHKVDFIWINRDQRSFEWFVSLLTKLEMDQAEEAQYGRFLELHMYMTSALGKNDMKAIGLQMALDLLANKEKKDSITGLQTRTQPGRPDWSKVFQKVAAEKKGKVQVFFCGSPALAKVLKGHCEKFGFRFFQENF

Chain of NADPH oxidase 2 (Homo sapiens) (P04839 whole entry, looked up): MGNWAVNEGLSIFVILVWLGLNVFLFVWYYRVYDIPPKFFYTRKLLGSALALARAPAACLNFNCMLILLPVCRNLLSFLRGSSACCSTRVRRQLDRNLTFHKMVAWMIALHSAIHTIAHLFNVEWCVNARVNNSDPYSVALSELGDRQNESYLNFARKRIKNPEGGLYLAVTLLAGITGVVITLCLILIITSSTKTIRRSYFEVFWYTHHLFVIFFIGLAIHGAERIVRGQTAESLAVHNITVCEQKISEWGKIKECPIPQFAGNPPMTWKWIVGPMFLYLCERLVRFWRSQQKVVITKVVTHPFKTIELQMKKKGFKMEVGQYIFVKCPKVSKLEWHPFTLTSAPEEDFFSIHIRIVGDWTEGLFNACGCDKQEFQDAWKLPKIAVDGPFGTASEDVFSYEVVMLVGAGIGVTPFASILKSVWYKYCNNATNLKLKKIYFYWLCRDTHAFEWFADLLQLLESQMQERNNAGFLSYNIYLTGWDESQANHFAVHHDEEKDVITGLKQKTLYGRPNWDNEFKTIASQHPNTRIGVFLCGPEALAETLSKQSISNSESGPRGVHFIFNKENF

For the compound `Cc1ccc(C(C)CC(O)C2C=CC3C(=O)N(c4ccccc4)C(=O)C3N2Nc2ccccc2)o1` (stereo not given), the composite z-score is 0.158 in [1]; 1.19 in [6]; 0.0792 in assay [7]; 0.145 with Torsin-1A (Homo sapiens) [8]; 1.11 with Torsin-1A (Homo sapiens) [9]; -0.125 in assay [10]. Further, in assay [12], the composite z-score stood at 0.738. The z-score is -2.95 (inactive) in assay [2]; -0.443 (inactive) in assay [3]; 0.636 (inactive) in assay [4]; 0.367 (inactive) in assay [5]; -1.13 (inactive) in assay [11]; 4.07 (inactive) in assay [13]. Moreover, the z-score in assay [14] was 1 (inactive); in assay [15], -0.0498 (inactive); in assay [16] it was -0.374 (inactive); in assay [17], 2.07; in assay [18], -3.07 (inactive); in [19], -5.71 (inactive). This compound also came in with a z-score in assay [20] of -4.91.

On to `C=CC[C@]1(C(=O)N2CCCCC2)N=C(c2ccc(OCCCO)cc2)O[C@H]1c1ccccc1CN=[N+]=[N-]`, for which the composite z-score in assay [1] was 0.518; in [6] it was 0.997; in assay [7], 0.121; in the assay with Torsin-1A (Homo sapiens) [8], 0.0016; with Torsin-1A (Homo sapiens) [9], 0.361; in assay [10] it was -0.27. In [12], the composite z-score was 0.454. For the same compound, the z-score was -4.07 (inactive) in assay [2]; -1.44 (inactive) in assay [3]; 1.45 (inactive) in assay [4]; 1.86 (inactive) in assay [5]; 0.678 (inactive) in assay [11]; 23.1 (active) in assay [13]. Besides, the z-score in [14] was 4.57 (inactive); in assay [15] it was 2.81 (inactive); in assay [16], 1.08 (inactive); in assay [17] it was 0.83; in assay [18] it was -3.31 (inactive); in assay [19], -0.616 (inactive). In addition, in assay [20], the z-score was -1.46.

Turning to `CCOC(=O)C1=CC[C@@H](c2ccccc2)N(S(=O)(=O)c2ccc(C)cc2)[C@H]1c1ccccc1`, the composite z-score in assay [1] was 0.144; in assay [6], 1.46; in assay [7] it was 0.115; with Torsin-1A (Homo sapiens) [8], 0.345; in the assay with Torsin-1A (Homo sapiens) [9], 0.626; in assay [10], -0.627. The compound further returned a composite z-score in [12] of 0.155. The z-score is -3.01 (inactive) in assay [2]; 1.29 (inactive) in assay [3]; -0.0228 (inactive) in assay [4]; 1.31 (inactive) in assay [5]; -1.11 (inactive) in [11]; 1.97 (inactive) in assay [13]. Moreover, the z-score in [14] is 0.945 (inactive); in assay [15] it was 0.369 (inactive); in assay [16], 0.24 (inactive); in assay [17], -0.685; in assay [18] it was 0.18 (inactive); in assay [19] it was -0.464 (inactive). The z-score in [20] turned out to be 1.75.

Regarding `COCCOC(=O)N1C(=O)[C@@]2(c3ccccc31)[C@H](c1ccc(O)cc1)N1[C@H](c3ccccc3)[C@H](c3ccccc3)OC(=O)[C@H]1[C@@H]2C(=O)N1CCN(c2ncccn2)CC1`, the composite z-score is 0.019 in assay [1]; -0.0184 in [6]; 0.361 in assay [7]; 0.432 with Torsin-1A (Homo sapiens) [8]; 0.997 in the assay with Torsin-1A (Homo sapiens) [9]; 1.4 in assay [10]. The same compound yielded a composite z-score in assay [12] of 0.412. Also, the z-score in assay [2] was -3.19 (inactive); in [3], 0.109 (inactive); in assay [4], -0.598 (inactive); in assay [5], 1.09 (inactive); in assay [11], 0.381 (inactive); in [13] it was 1.4 (inactive). Further, the z-score in [14] was 0.622 (inactive); in [15], 0.113 (inactive); in [16] it was 0.431 (inactive); in [17] it was 0.174; in assay [18] it was 0.964 (inactive); in [19], 0.386 (inactive). The z-score in [20] worked out at 1.08.

The values above are taken from PubChem BioAssay.
